This excerpt belongs to a sample that is enriched for hits.
Pf Dd2 growth: blocks in vitro growth of P. falciparum Dd2; P. falciparum Dd2 growth, SYBR Green, 72 h; Potency, µM (top dose mostly 28.9 µM), inactives show top-dose activity, negative = inhibition, usual class: inhibitors; 4.3% of 120,000 active; active = well fitted inhibition curve with a large enough effect;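 also: plate controls were DMSO vehicle for no effect and reference drug for full effect; nearly all actives have a fitted effect of over 65% in size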
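Infected erythrocytes (Dd2, 0.3% parasitemia, 2.5% hematocrit final) are added to compound in RPMI-1640/Albumax II medium, grown 72 h at 37C in low oxygen, then lysed with saponin/Triton-X containing SYBR Green and read by fluorescence.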
* hit, by the source's call; ! = not active in a repeat; [ ] = remark or other dose. Potency is read from the fitted curve at half-maximal effect.

`COCCOc1ccc2c(n1)CCN(C(=O)C1CC1)C2` gave Pf Dd2 growth 2.9%.
`COc1ccccc1N1CCN(C(=O)Cn2cnc3sc(C)c(S(=O)(=O)N4CCC(C)CC4)c3c2=O)CC1` gave Pf Dd2 growth 31.2%.
Screening O=C(c1ccsc1)N1CCCC(c2nc(C3CCOCC3)no2)C1 (stereo not drawn) returned Pf Dd2 growth 61.3%.
For COc1cc(C(=O)Nc2ccc(NC(=O)c3ccc(C(C)(C)C)cc3)cc2)cc(OC)c1OC the results were Pf Dd2 growth inactive.
Screening CC(=O)N1CCC(N(Cc2ccco2)C(=O)Nc2ccc(C)c(Cl)c2)CC1 returned Pf Dd2 growth 0.8%.
COc1ccccc1N1CCN(C(=O)Cn2c(=O)nc(-c3ccccc3)c3ccccc32)CC1 was read as Pf Dd2 growth 11.2µM*.
`CCOC(=O)c1c(NC(=O)c2cc(Cl)ccc2Cl)sc2c1CCCC2` gave Pf Dd2 growth inactive.
`CC1CCN(c2nc3c(S(=O)(=O)c4ccccc4)nnn3c3ccc(Cl)cc23)CC1` gave Pf Dd2 growth 1.12µM*.
Screening Cc1ccsc1CN1CCc2c(sc3ncnc(N(C)C)c23)C1 returned Pf Dd2 growth 5.01µM*.
Screening Clc1ccc2nc(-c3ccc(N4CCOCC4)cc3)c(Nc3ccccc3)n2c1 returned Pf Dd2 growth -28.8%.
For Cc1noc(C)c1S(=O)(=O)N(CC(=O)Nc1ccc(C(F)(F)F)cc1)c1ccc(C(C)C)cc1 the results were Pf Dd2 growth 11.2µM*.
`O=C(Cc1cccnc1)N1CCC(N2CC(OCC3CC3)C23CCCCC3)CC1` (stereo not drawn) gave Pf Dd2 growth 7.94µM*.
For O=C1CCCN1CCCN1C(=O)[C@@H]2C[C@@H](O)CN2C2(CN(Cc3ccc(F)cc3)C2)C1=O the results were Pf Dd2 growth inactive.
`COc1ccc(NC(=O)c2cc3c(N(C)Cc4ccccc4)nc(C)cn3n2)cc1OC` gave Pf Dd2 growth inactive.
`CN(Cc1ccccc1)Cc1cn([C@H]2CO[C@H]3[C@@H]2OC[C@@H]3NC(=O)NCc2ccccc2)nn1` gave Pf Dd2 growth -13.1%.
`CCCCNC(=O)CC(c1cccc2c1OCO2)c1c[nH]c2c(CC)cccc12` (stereo not drawn) gave Pf Dd2 growth 10µM*.
For CCCSCCCNC(=O)c1ccc2c(c1)sc1nc(-c3ccc(OCC)cc3)cn12 the results were Pf Dd2 growth 3.55µM*.
COc1ccc(C(=O)NCCn2cc(SCC(=O)Nc3ccc4c(c3)OCCO4)c3ccccc32)cc1OC was read as Pf Dd2 growth inactive.
Screening COc1ccccc1N1CCN(C(=O)c2ccc3c(c2)N(Cc2ccccc2)C(=O)c2ccccc2S3(=O)=O)CC1 returned Pf Dd2 growth 7.08µM*.
Screening O=C(c1ccc(F)cc1)N1CCC(Cc2nncn2-c2ccccc2)CC1 returned Pf Dd2 growth -3.6%.
`COc1cccc(C2C(C(=O)Nc3ccc(Cl)cc3)=C(C)Nc3nc4ccccc4n32)c1OC` (stereo not drawn) gave Pf Dd2 growth -22.0%.
For CC(C)(C)CC(=O)N1CCCC(C(=O)Nc2cccc(-c3ccc(F)cc3)c2)C1 (stereo not drawn) the results were Pf Dd2 growth -18.4%.
`O=C(c1c[nH]c2cccnc12)N1CCOCC1` gave Pf Dd2 growth 3.6%[44.1 µM].
Screening Cc1nc(N2CCC(NC(=O)c3ccsc3)CC2)cc(C(F)(F)F)n1 returned Pf Dd2 growth -6.6%.
`Cc1onc(-c2cnn(C)c2NCCc2ccccc2)c1C(=O)NCc1ccoc1` gave Pf Dd2 growth -20.9%[44.1 µM].
CCOc1ccc(C2C=C(c3cccc(OC)c3)Nc3nnnn32)cc1 (stereo not drawn) was read as Pf Dd2 growth inactive.
`CCc1ccc(S(=O)(=O)N2CCCC(Cn3cnc4cccnc43)C2)cc1` (stereo not drawn) gave Pf Dd2 growth -4.5%.
`Cc1cccc(C)c1-n1ncc(C(=O)O)c1C1CCN(C(=O)OC(C)(C)C)CC1` gave Pf Dd2 growth -2.0%.
CCc1ccc(C(=O)N(C)CC2CCOCC2)cc1 was read as Pf Dd2 growth -22.5%.
Screening CCCS(=O)(=O)N1CCCC1c1noc(CCC(=O)N2CCN(C)CC2)n1 (stereo not drawn) returned Pf Dd2 growth -21.7%.
For COCC1CN(C(C)=O)CC12CCN(C(=O)NCc1ccco1)CC2 (stereo not drawn) the results were Pf Dd2 growth 29.5%.
`CCCOC(=O)c1c(NC(=O)c2nc3ncccn3n2)sc(C(N)=O)c1C` gave Pf Dd2 growth 2.7%.
Screening N#Cc1ccc(CN2CCC3(C2)C(=O)Nc2ccccc23)cc1 (stereo not drawn) returned Pf Dd2 growth -9.9%.
`O=C1NCCOCCN(C(=O)COCc2ccccc2)[C@H]2CCC[C@@H]12` gave Pf Dd2 growth 2.9%.
For CCC(CC)C(=O)N1CCCN(S(C)(=O)=O)c2ccccc21 the results were Pf Dd2 growth 1.5%.
Screening CC(=O)N1CC2(CCN(Cc3cccc(C(N)=O)c3)CC2)Cc2ccccc21 returned Pf Dd2 growth -16.5%.
For Cc1nc(CC(=O)N2CCC(Cc3nnc(CO)n3C)CC2)cs1 the results were Pf Dd2 growth 2.5%.
CC(C)(C)C1CCC2(CC1)NC(=O)N(CC(=O)NCCCc1ccccc1)C2=O (stereo not drawn) was read as Pf Dd2 growth -7.7%.
